According to PubChem BioAssay (NCATS):
Records with an inconclusive call do not appear. A call without a number means that no potency is given here. Values without a mark were called inactive. Calls of active or inactive are those of the source. Calls come from the whole dose curve; as a rule, active = well fitted inhibition curve with a large enough effect; inconclusive = small, poorly fitted or top-dose-only effect; inactive = flat fitted curve, though single readings scatter.

Experiment: qHTS to identify inhibitors of the type 1 interferon - major histocompatibility complex class I in skeletal muscle: primary screen against the NCATS Pharmaceutical Collection (AID 1347407)
Settings: human skeletal muscle cells, IFN-b-induced MHC-I HiBiT luminescence, 24 h; series mostly up to 45.9 µM
Source text: Assay Submitter (PI): Travis B. Kinder Ph.D. & James Inglese Ph.D.
Assay Development and Screening Technology Laboratory (ADST)
National Center for Advancing Translational Sciences (NCATS), Rockville, MD
National Institute of Health (NIH), Bethesda, Maryland
Idiopathic inflammatory myopathies, collectively referred to as myositis, are a group of rare autoimmune diseases characterized by skeletal muscle inflammation, weakness, and usually accompanied by systemic pathologies of the skin, lungs, or vasculature. Current immunosuppressive therapies and glucocorticoids are often not curative and are accompanied by harsh side effects, especially in children with juvenile myositis. We initiated a drug repurposing and development program to identify more targeted, less toxic therapeutics to treat myositis. Although its cause is not known, muscle from a subset of patients have an abundance of the inflammatory type 1 interferon (IFN) and a down-stream product major histocompatibility complex class I (MHC class I), which are both thought to contribute to damage and weakness. We conducted quantitative high throughput screening on 6,576 compounds (4,679 unique) through a series of cell-based assays to identify those that inhibit the IFN-stimulated expression of MHC class I in muscle precursor cells (myoblasts). The compound identification and evaluation strategy utilized a primary screen with reporter-tagged MHC class I in genome-engineered myoblasts, ATP content counter screen for viability, HLA-ABC immunofluorescence secondary screen, and HLA-B RT-qPCR tertiary screen.
The primary screen utilized CRISPR/Cas9 genome-engineering of immortalized human myoblasts, C25cl48, where a pro-luminescent reporter HiBit was fused to the C-terminus of endogenous MHC class I allele HLA-B*08:01 (HLA-B HiBit myoblasts). HiBit is an 11 amino acid fragment of NanoLuc luminescent reporter (Promega Corporation), and when complexed to the larger LgBit fragment, the reconstituted enzyme produces light in the presence of furimazine substrate (Schwinn et al., 2018). Briefly, HLA-B HiBit myoblasts were plated into 1536-well plates, treated with 4.0 ng/ml human IFN-beta and 2,816 compounds from the NCATS Pharmaceutical Collection (NPC) that contains all drugs approved in the US, EU, and Japan (Huang et al., 2011) in an 8-point, 1:5 titration with a high final concentration of 46 uM. After 24 hrs of treatment, cells were assayed by Nano-Glo HiBiT Lytic Detection System (Promega) and luminescence measured by a ViewLux 1430 Ultra HTS (Perkin Elmer).
Huang R, Southall N, Wang Y, Yasgar A, Shinn P, Jadhav A, Nguyen D-T, Austin CP. 2011. The NCGC pharmaceutical collection: a comprehensive resource of clinically approved drugs enabling repurposing and chemical genomics. Sci Transl Med 3:80ps16. doi:10.1126/scitranslmed.3001862
Schwinn MK, Machleidt T, Zimmerman K, Eggers CT, Dixon AS, Hurst R, Hall MP, Encell LP, Binkowski BF, Wood K V. 2018. CRISPR-Mediated Tagging of Endogenous Proteins with a Luminescent Peptide. ACS Chem Biol 13:467-474. doi:10.1021/acschembio.7b00549
PROTOCOL TABLE (as described by Inglese et al., 2007)
SEQUENCE No. (e.g., 1, 2, 3, etc.); […] (e.g., Cells, Incubation, Reagent, etc.); VALUE; DESCRIPTION
1a; Cells; 5 uL; Use a Multidrop Combi (Thermo Scientific) to seed 350 cells/well into nine Greiner 1536 well white/solid bottom, high base, TC plates in 5 ul/well of iHSKM growth medium (GM) without dexamethasone into columns 1+2. Add metal lids with gas-exchange holes
1b; Cells; 5 uL; Use a Multidrop Combi (Thermo Scientific) to seed 350 cells/well into nine Greiner 1536 well white/solid bottom, high base, TC plates in 5 ul/well of iHSKM GM without dexamethasone + 4 ng/ml IFN-b into columns 3 - 48. Add metal lids with gas-exchange holes
2; Incubate; 1 hr; Incubate at 37 C, 5% CO2, 95% RH
[…]
Potency is the fitted concentration of half-maximal effect.

Compound	Potency	activity change, negative = inhibition
OCc1cccnc1	inactive	
Cc1cccc(C)c1NC(=O)c1ccc(N)cc1	inactive	
CCCCCCOC(=O)NC(=N)c1ccc(NCc2nc3cc(C(=O)N(CCC(=O)OCC)c4ccccn4)ccc3n2C)cc1	inactive	
CCOc1ccc(NS(=O)(=O)c2ccc(N)cc2)nn1	inactive	
Oc1ccccc1	inactive	
CCCCCC1Nc2cc(C(F)(F)F)c(S(N)(=O)=O)cc2S(=O)(=O)N1 (stereo not given)	inactive	
COc1cc(C(=O)NC2CCCNC2)cc(OC)c1OC (stereo not given)	inactive	
O=C(O)c1[nH]n(-c2ccc(S(=O)(=O)O)cc2)c(=O)c1N=Nc1ccc(S(=O)(=O)O)cc1	inactive	
C/C(=C(/OCCOc1ccc(Cl)cc1)c1ccc(Cl)cc1Cl)n1ccnc1	inactive	
CCN1C(=O)c2ccccc2C1Nc1ccc(OCCN2CCCCC2)cc1 (stereo not given)	inactive	
C=CCOc1cc(Cl)ccc1C(=O)NCCN(CC)CC	inactive	
O=P(O)(O)OCC(O)CO (stereo not given)	inactive	
O=C(Nc1ccc(S(=O)(=O)N2CCOCC2)cc1)c1cc(Cl)ccc1NS(=O)(=O)c1ccc(Cl)s1	inactive	
C/C(=C1\CCOC(=O)S1)N(C=O)Cc1cnc(C)nc1N	inactive	
COc1c(C)c2c(c(O)c1C/C=C(\C)CCC(=O)OCCN1CCOCC1)C(=O)OC2	inactive	
OC[C@]1(O)OC[C@@H](O)[C@H](O)[C@@H]1O	inactive	
O=C(OCC1(COC(=O)c2cccnc2)CCCC(COC(=O)c2cccnc2)(COC(=O)c2cccnc2)C1O)c1cccnc1	inactive	
CC(C(=O)O)c1ccc(/C=C2\CCCCC2=O)cc1 (stereo not given)	inactive	
CC(C)=CCNc1ncnc2c1ncn2[C@@H]1O[C@H](CO)[C@@H](O)[C@H]1O	7.45 µM (active)	
Cc1ccc(O)cc1	inactive	

Compound	Potency	activity change, negative = inhibition
COc1cc2nc(Cl)nc(N)c2cc1OC	inactive	
CN1C(=O)c2ccccc2C1=O	inactive	
CCOC(=O)Oc1ccc(CCNC(=O)[C@H](CCSC)NC(C)=O)cc1OC(=O)OCC	inactive	
O=C(O)CCC(=O)OC[C@@H](NC(=O)C(Cl)Cl)[C@H](O)c1ccc([N+](=O)[O-])cc1	inactive	
O=[N+]([O-])c1nccn1CO[C@@H](CO)[C@H](O)CO	inactive	
CN=C(N)NC(=O)Nc1c(C)cccc1C	inactive	
CCCN(CCC)C(=O)C(CCC(=O)OCCCN1CCN(CCOC(=O)Cc2c(C)n(C(=O)c3ccc(Cl)cc3)c3ccc(OC)cc23)CC1)NC(=O)c1ccccc1 (stereo not given)	inactive	
COC(=O)c1cc(Cl)ccc1NS(=O)(=O)C(F)(F)F	inactive	
NCC[C@H](O)C(=O)N[C@@H]1C[C@H](N)[C@@H](O[C@H]2O[C@H](CN)[C@@H](O)[C@H](O)[C@@H]2O)[C@H](O)[C@@H]1O[C@H]1O[C@H](CO)[C@@H](O)[C@H](N)[C@@H]1O		-1.93% [at 0.727 µM]
N#CSCC(=O)O	inactive	
Oc1ccccc1-c1nnco1	inactive	
CC(=O)OCC(=O)[C@@]1(O)[C@H](OC(C)=O)C[C@H]2[C@@H]3CCC4=CC(=O)C=C[C@]4(C)[C@@]3(F)[C@@H](O)C[C@@]21C	inactive	
COc1ccc(/C(C)=C/C(=O)O)c(OC)c1	inactive	
O=C1CCCc2c(O)cccc21	inactive	
Cc1oc(=O)oc1COC(=O)[C@@H]1N2C(=O)[C@@H](NC(=O)[C@H](N)c3ccccc3)[C@H]2SC1(C)C	inactive	
Cc1ccc2c(Cl)cc(Cl)c(O)c2n1	inactive	
Nc1ccc(C(=O)N2CC3CC(CN(Cc4ccccc4)C3)C2)cc1	inactive	
CC(C)(C)C(=O)OCOC(=O)C1N2C(=O)CC2S(=O)(=O)C1(C)C (stereo not given)	inactive	
CN(C(=O)C(Cl)Cl)c1ccc(OC(=O)c2ccco2)cc1	inactive	
CC(CC1c2ccccc2CCc2ccccc21)CN(C)C (stereo not given)	inactive	
